Test in all cases: DAPPL (digital affinity profiling via proximity ligation, sequencing); 10 mM Tris-HCl pH 7.5, 50 mM NaCl, 1 mM DTT, 4% glycerol, room temperature, 30 min; GST-TFs on glutathione beads, 16-mer random dsDNA library, 0.1% formaldehyde crosslink after washing; high values mean tight binding
One experiment has as its target T1, FEV (Homo sapiens, UniProt Q99581 1-238).
T1 sequence: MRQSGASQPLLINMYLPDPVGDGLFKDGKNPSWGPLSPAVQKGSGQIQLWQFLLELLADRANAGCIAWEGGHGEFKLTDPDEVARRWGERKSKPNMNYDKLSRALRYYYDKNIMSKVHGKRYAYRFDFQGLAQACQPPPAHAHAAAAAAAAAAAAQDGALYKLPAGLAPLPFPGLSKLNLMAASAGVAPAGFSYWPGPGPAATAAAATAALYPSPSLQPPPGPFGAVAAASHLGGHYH
The conditions noted are these: protein: recombinant; tags: N-terminal GST; dsDNA, one strand shown. An outline of the steps: (§1)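 Human transcription factors were made in yeast as GST fusions, captured on glutathione beads and barcoded with DNA. With a tag-only sample included, the pool was incubated with 200 nmole of a random double-stranded 16-mer DNA library in Tris/NaCl/DTT/glycerol buffer at room temperature for 30 min, then crosslinked with 0.1% formaldehyde after washing, ligated by proximity, amplified and sequenced. For binding signal, each hexamer's read frequency for a factor is divided by its frequency for the tag-only sample.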

In the next experiment the target is ETV5 (Homo sapiens, UniProt P41161 1-510). The conditions noted are these: protein: recombinant; tags: N-terminal GST; dsDNA, one strand shown. An outline of the steps: as §1
For the next experiment, the target named is HSF1 (Homo sapiens, UniProt Q00613 1-529). The conditions noted are these: protein: recombinant; tags: N-terminal GST; chain copies: 3; dsDNA, one strand shown. An outline of the steps:
as §1

The target in a further experiment is T2, SPIC (Homo sapiens, UniProt Q8N5J4 1-248).
T2 sequence: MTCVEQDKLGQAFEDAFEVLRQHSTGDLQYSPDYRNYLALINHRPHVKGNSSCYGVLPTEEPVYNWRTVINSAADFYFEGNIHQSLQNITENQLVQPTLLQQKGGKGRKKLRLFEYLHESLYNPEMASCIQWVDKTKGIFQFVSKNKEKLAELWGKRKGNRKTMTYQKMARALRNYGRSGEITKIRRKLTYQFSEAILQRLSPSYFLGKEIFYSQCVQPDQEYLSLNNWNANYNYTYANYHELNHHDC
The conditions noted are these: protein: recombinant; tags: N-terminal GST; dsDNA, one strand shown. In short, it runs like this: as §1

A further experiment has as its target ELF4 (Homo sapiens, UniProt Q99607 1-663). Conditions: protein: recombinant; tags: N-terminal GST; dsDNA, one strand shown. An outline of the steps:
as §1

For the next experiment, the target named is T3, ELK4 (Homo sapiens, UniProt P28324-2 1-405).
T3 sequence: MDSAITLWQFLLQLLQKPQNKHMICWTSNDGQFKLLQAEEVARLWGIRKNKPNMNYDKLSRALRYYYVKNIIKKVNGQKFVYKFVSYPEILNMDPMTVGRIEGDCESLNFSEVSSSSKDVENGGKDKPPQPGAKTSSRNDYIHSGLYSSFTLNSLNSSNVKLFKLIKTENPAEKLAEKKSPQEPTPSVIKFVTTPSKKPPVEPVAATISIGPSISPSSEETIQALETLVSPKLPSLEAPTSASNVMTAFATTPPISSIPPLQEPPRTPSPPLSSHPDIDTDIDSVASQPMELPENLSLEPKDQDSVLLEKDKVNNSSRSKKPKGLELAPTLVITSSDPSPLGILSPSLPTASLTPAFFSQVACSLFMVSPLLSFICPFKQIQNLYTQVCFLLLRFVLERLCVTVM
Conditions: protein: recombinant; tags: N-terminal GST; dsDNA, one strand shown. An outline of the steps:
as §1

The target in another experiment is T4, ETV2 (Homo sapiens, UniProt O00321 1-342).
T4 sequence: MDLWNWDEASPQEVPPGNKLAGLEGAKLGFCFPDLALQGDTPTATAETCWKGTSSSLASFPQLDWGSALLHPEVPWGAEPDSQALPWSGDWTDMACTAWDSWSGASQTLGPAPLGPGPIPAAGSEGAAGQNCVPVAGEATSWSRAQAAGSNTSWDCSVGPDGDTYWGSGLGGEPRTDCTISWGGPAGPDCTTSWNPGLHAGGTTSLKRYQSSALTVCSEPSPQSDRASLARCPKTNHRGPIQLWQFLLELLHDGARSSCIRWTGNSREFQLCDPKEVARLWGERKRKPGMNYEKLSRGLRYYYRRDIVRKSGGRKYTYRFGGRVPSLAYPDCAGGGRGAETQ
Conditions: protein: recombinant; tags: N-terminal GST; dsDNA, one strand shown. An outline of the steps:
as §1

The next experiment addresses T5, ELF3 (Homo sapiens, UniProt P78545 1-371).
T5 sequence: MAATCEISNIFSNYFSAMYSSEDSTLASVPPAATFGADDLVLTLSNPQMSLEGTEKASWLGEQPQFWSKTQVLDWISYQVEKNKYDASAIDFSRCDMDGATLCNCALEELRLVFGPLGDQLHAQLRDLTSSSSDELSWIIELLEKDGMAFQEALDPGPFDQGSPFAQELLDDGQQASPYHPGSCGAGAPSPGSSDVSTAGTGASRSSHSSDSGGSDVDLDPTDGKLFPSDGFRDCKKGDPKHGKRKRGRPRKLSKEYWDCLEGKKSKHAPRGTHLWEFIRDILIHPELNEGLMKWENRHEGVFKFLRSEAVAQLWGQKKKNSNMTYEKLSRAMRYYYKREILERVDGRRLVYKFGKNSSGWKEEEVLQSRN
Conditions: protein: recombinant; tags: N-terminal GST; dsDNA, one strand shown. An outline of the steps:
as §1

The target in another experiment is CRX (Homo sapiens, UniProt O43186 1-299). Conditions: protein: recombinant; tags: N-terminal GST; dsDNA, one strand shown. In short, it runs like this: as §1
In a further experiment the target is ETV1 (Homo sapiens, UniProt P50549 1-477). Conditions: protein: recombinant; tags: N-terminal GST; dsDNA, one strand shown. An outline of the steps: as §1
Another experiment deals with T6, ERF (Homo sapiens, UniProt P50548 1-548).
T6 sequence: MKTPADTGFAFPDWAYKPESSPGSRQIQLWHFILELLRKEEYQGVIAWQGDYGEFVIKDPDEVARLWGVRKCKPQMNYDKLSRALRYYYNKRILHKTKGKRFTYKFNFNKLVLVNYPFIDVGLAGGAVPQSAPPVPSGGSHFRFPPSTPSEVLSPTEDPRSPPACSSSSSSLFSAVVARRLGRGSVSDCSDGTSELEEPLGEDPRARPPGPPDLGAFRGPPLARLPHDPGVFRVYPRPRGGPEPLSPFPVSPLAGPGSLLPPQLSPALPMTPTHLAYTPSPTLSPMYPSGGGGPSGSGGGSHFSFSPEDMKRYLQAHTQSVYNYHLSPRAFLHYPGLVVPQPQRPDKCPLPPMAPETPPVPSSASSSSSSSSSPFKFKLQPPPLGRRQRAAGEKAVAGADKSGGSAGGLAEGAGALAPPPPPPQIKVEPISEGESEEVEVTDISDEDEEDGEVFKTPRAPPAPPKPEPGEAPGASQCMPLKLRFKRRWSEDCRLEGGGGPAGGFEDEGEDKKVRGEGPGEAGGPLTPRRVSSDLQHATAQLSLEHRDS
The conditions noted are these: protein: recombinant; tags: N-terminal GST; dsDNA, one strand shown. In short, it runs like this:
as §1

The target of a further experiment is T7, ETV3L (Homo sapiens, UniProt Q6ZN32 1-361).
T7 sequence: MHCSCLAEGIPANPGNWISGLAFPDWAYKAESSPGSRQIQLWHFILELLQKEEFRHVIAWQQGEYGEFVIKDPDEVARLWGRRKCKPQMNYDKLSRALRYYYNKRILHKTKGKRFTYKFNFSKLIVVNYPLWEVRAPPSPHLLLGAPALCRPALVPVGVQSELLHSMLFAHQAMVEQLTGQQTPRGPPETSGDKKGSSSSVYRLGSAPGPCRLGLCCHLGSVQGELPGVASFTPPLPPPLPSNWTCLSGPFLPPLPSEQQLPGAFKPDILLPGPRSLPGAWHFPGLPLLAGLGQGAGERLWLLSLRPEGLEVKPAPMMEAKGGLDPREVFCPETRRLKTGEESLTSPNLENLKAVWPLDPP
The conditions noted are these: protein: recombinant; tags: N-terminal GST; dsDNA, one strand shown. An outline of the steps:
as §1

The target of another experiment is T8, ETS2 (Homo sapiens, UniProt P15036 1-469).
T8 sequence: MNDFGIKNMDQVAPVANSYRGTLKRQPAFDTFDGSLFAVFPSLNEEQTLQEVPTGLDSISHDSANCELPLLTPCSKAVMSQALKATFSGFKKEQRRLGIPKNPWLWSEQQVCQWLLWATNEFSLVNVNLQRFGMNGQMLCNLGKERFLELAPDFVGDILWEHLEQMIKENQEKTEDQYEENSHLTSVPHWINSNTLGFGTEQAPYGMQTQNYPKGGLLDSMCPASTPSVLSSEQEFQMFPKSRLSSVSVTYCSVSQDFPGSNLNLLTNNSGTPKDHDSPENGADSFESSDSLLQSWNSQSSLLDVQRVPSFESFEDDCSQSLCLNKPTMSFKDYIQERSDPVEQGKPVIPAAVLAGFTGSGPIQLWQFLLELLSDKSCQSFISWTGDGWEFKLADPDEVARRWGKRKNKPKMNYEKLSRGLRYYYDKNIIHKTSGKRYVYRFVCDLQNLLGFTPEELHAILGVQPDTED
The conditions noted are these: protein: recombinant; tags: N-terminal GST; dsDNA, one strand shown. An outline of the steps: as §1

The next experiment concerns the target T9, SPDEF (Homo sapiens, UniProt O95238 1-335).
T9 sequence: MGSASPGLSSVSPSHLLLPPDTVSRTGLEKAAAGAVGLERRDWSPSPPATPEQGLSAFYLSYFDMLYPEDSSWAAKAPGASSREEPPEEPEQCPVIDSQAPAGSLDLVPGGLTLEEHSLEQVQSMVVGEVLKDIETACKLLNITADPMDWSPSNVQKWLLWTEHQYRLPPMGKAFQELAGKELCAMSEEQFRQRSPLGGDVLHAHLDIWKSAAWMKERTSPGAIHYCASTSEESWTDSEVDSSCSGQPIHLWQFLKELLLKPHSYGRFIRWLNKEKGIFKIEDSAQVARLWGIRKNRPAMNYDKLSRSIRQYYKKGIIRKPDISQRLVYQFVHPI
Conditions: protein: recombinant; tags: N-terminal GST; dsDNA, one strand shown. In short, it runs like this: as §1

The target in another experiment is T10, ETV7 (Homo sapiens, UniProt Q9Y603 1-341).
T10 sequence: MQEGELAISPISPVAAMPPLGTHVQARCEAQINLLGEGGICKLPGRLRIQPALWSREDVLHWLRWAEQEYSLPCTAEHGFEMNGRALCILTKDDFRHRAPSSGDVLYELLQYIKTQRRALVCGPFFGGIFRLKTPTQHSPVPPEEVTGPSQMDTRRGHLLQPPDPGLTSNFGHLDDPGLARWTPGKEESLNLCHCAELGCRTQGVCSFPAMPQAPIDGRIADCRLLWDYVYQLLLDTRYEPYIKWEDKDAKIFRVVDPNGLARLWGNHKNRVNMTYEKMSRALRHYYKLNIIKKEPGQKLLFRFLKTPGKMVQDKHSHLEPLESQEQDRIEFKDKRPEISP
Conditions: protein: recombinant; tags: N-terminal GST; dsDNA, one strand shown. An outline of the steps:
as §1

In a further experiment the target is T11, ELF5 (Homo sapiens, UniProt Q9UKW6-2 1-255).
T11 sequence: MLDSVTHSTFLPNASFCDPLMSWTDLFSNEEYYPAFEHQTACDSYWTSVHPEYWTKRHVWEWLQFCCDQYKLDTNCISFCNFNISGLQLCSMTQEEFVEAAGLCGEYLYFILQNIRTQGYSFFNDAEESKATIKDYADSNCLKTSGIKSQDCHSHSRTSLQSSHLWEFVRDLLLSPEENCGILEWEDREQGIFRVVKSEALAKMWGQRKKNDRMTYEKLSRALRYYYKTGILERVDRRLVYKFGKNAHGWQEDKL
Conditions: protein: recombinant; tags: N-terminal GST; dsDNA, one strand shown. In short, it runs like this:
as §1

A further experiment concerns the target T12, ETV3 (Homo sapiens, UniProt P41162-2 1-143).
T12 sequence: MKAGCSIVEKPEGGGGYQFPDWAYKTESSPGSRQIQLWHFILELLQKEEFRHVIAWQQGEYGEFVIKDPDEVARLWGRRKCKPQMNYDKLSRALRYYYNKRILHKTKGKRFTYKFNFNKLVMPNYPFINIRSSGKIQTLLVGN
Conditions: protein: recombinant; tags: N-terminal GST; dsDNA, one strand shown. An outline of the steps: as §1

In a further experiment the target is ETV6 (Homo sapiens, UniProt P41212 1-452). Conditions: protein: recombinant; tags: N-terminal GST; dsDNA, one strand shown. In short, it runs like this:
as §1

Chain of CRX (O43186 whole entry): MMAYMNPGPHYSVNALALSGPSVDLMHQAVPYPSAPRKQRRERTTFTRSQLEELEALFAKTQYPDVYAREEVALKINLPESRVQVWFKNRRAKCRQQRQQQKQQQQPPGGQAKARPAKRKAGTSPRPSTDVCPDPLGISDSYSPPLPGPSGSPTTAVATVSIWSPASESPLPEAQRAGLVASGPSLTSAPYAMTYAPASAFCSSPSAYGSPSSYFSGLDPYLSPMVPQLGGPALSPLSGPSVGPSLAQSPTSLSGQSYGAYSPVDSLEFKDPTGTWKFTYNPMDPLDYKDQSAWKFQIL
Chain of HSF1 (Q00613 whole entry): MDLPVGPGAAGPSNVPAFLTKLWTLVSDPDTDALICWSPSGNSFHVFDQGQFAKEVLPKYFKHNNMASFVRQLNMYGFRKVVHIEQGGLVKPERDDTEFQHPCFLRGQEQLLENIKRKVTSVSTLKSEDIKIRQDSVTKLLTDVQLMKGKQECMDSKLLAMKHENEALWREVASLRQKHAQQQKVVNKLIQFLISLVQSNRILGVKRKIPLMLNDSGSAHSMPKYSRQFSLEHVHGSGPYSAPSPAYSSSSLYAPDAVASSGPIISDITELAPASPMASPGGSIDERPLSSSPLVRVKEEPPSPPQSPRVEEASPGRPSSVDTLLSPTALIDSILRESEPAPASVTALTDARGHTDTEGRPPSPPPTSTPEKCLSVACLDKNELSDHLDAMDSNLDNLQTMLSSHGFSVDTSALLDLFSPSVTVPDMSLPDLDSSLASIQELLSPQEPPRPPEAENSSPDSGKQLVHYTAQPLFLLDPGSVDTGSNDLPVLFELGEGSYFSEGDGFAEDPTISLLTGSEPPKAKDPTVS
Chain of ETV1 (P50549 whole entry): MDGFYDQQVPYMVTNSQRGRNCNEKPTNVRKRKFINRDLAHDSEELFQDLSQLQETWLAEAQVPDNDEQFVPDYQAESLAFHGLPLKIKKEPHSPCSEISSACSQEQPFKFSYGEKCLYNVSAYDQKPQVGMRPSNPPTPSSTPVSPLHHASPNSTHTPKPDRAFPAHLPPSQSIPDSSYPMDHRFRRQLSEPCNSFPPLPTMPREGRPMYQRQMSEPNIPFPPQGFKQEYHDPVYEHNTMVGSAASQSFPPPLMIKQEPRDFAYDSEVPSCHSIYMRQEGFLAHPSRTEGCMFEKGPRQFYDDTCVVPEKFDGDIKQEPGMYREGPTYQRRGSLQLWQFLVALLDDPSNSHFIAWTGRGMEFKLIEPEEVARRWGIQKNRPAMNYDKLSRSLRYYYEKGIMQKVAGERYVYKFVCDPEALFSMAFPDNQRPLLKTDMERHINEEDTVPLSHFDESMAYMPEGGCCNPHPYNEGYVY
Chain of ETV5 (P41161 whole entry): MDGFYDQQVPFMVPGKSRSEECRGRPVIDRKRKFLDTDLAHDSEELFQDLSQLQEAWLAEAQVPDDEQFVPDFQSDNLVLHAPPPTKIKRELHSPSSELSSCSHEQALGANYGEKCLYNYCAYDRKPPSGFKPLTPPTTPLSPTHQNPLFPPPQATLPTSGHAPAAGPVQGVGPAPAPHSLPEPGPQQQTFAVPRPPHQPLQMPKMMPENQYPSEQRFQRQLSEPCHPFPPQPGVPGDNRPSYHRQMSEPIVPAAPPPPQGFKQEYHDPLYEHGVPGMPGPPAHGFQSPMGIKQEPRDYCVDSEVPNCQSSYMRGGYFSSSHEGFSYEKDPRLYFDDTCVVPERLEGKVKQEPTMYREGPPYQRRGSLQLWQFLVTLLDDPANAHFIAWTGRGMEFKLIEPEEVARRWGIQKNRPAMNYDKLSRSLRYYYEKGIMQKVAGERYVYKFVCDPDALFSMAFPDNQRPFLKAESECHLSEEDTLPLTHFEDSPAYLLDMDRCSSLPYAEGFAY
Chain of ELF4 (Q99607 whole entry): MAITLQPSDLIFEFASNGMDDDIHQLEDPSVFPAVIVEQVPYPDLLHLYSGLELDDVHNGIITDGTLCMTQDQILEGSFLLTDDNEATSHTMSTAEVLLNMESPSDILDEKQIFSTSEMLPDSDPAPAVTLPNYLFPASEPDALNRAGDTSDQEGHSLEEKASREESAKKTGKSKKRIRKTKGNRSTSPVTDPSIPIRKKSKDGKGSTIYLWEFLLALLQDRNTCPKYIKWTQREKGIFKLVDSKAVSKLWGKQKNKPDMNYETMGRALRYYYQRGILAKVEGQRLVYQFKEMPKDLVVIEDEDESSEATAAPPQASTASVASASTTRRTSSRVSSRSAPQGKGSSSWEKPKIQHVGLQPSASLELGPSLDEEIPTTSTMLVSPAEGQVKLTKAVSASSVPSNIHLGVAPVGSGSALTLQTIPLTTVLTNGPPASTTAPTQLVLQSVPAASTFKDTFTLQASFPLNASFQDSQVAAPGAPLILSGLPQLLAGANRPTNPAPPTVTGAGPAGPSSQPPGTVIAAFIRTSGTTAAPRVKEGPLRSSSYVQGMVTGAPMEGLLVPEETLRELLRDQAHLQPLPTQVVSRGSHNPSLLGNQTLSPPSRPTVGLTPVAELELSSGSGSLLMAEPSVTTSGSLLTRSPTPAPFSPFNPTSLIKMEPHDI
Chain of ETV6 (P41212 whole entry): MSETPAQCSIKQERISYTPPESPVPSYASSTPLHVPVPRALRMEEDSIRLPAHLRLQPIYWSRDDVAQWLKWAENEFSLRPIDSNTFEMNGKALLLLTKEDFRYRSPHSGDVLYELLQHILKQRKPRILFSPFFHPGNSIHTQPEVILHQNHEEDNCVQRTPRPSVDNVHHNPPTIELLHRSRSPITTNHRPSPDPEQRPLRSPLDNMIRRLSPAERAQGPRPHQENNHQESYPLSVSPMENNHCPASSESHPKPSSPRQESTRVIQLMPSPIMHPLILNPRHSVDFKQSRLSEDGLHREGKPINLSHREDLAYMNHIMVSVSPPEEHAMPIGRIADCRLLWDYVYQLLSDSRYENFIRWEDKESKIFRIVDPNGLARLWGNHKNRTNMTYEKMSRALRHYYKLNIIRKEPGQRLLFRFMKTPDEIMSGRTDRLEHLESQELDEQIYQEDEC

In the case of TTCCAC, the binding signal in the experiment with FEV is 1.37 fold enrichment (6-mer frequency, TF over GST control); in the experiment with ETV5, 1.41 fold enrichment (6-mer frequency, TF over GST control); with HSF1, 1.83 fold enrichment (6-mer frequency, TF over GST control); with SPIC, 1.57 fold enrichment (6-mer frequency, TF over GST control); with ELF4, 1.42 fold enrichment (6-mer frequency, TF over GST control); in the experiment with ELK4, 1.39 fold enrichment (6-mer frequency, TF over GST control). The binding signal in the experiment with ETV2 was 1.42 fold enrichment (6-mer frequency, TF over GST control); with ELF3, 1.38 fold enrichment (6-mer frequency, TF over GST control); in the experiment with CRX, 1.26 fold enrichment (6-mer frequency, TF over GST control); with ETV1 it was 1.38 fold enrichment (6-mer frequency, TF over GST control); in the experiment with ERF it was 1.38 fold enrichment (6-mer frequency, TF over GST control); with ETV3L, 1.54 fold enrichment (6-mer frequency, TF over GST control). Further, the binding signal was 1.44 fold enrichment (6-mer frequency, TF over GST control) in the experiment with ETS2; 1.36 fold enrichment (6-mer frequency, TF over GST control) with SPDEF; 1.31 fold enrichment (6-mer frequency, TF over GST control) in the experiment with ETV7; 1.51 fold enrichment (6-mer frequency, TF over GST control) in the experiment with ELF5; 1.46 fold enrichment (6-mer frequency, TF over GST control) with ETV3; 1.47 fold enrichment (6-mer frequency, TF over GST control) with ETV6.

For the origin of these results see article PMC7862700, “An all-to-all approach to the identification of sequence-specific readers for epigenetic DNA modifications on cytosine”.
